Laboratory results as given in PubChem BioAssay (NCATS).
Inconclusive results are not listed. The source made the active and inactive calls. Calls come from the whole dose curve; as a rule, active = well fitted cell-killing curve with a large enough effect; inconclusive = small, poorly fitted or top-dose-only effect, or effect the other way; inactive = no such curve, though single readings can be large or run the other way.

test: Quantitative High-Throughput drug screen in 47 multiple myeloma cell lines against the NCATS MIPE library collection: UTMC2_PLB cell viability assay (AID 1919868); conditions: CellTiter-Glo ATP luminescence, 48 h; viability (% of DMSO control): at 45.8 µM (top of the series) unless noted; note: nearly all actives have a fitted effect of over 55% in size
Method in brief: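 Myeloma cells (500/well) treated with MIPE 4.0 compounds for 48 h at 37 °C, 5% CO2. Viability read as ATP via CellTiter-Glo luminescence after 5 min at RT; DMSO-only wells = 100%, media-only = 0% viability.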
Potency is the fitted concentration of half-maximal effect.

SMILES	Potency
CN[C@H]1CCc2cc(OC)c(OC)c(OC)c2-c2ccc(OC)c(=O)cc21	0.0093 µM (active)
CN1CC[C@@H](c2c(O)cc(O)c3c(=O)cc(-c4ccccc4Cl)oc23)[C@@H](O)C1	0.0833 µM (active)
Cc1[nH]c2ccccc2c1CCNCc1ccc(C=CC(=O)NO)cc1	0.0148 µM (active)
Cc1cc(Nc2cc(N3CCN(C)CC3)nc(C=Cc3ccccc3)n2)n[nH]1	1.91 µM (active)
CC(C)[C@H](C(=O)Nc1ccc(C(=O)NO)cc1)c1ccccc1	0.469 µM (active)
Nc1ccn([C@@H]2O[C@H](CO)[C@H](O)C2(F)F)c(=O)n1	0.0148 µM (active)
CCC1=C[C@@H]2CN(C1)Cc1c([nH]c3ccccc13)[C@@](C(=O)OC)(c1cc3c(cc1OC)N(C)[C@@H]1[C@@](O)(C(=O)OC)[C@H](OC(C)=O)[C@]4(CC)C=CCN5CC[C@]31[C@@H]54)C2	0.001 µM (active)
CCCCN1CCC(CNC(=O)c2c3n(c4ccccc24)CCCO3)CC1	9.35 µM (active)
O=C(CCCCCCC(=O)Nc1ccc([C@H]2O[C@@H](CSc3nc(-c4ccccc4)c(-c4ccccc4)o3)C[C@@H](c3ccc(CO)cc3)O2)cc1)NO	8.33 µM (active)
Nc1ccc(S(=O)(=O)Nc2ncccn2)cc1	inactive
CC(O)C1C(=O)N2C(C(=O)O)=C(SC3CNC(C(=O)N(C)C)C3)C(C)C12 (stereo not drawn)	inactive
COc1cc2c(Oc3ccc4[nH]c(C)cc4c3F)ncnc2cc1OCCCN1CCCC1	26.4 µM (active)
CCCCCN(CCC12CC3CC(CC(C3)C1)C2)C(=O)NCCCc1ccncc1	18.7 µM (active)
